According to PubChem BioAssay (NCATS):
Inconclusive results are not listed. Calls of active or inactive are those of the source. Calls come from the whole dose curve; as a rule, active = well fitted inhibition curve with a large enough effect; inconclusive = small, poorly fitted or top-dose-only effect; inactive = flat fitted curve, though single readings scatter. Bridge positions count the residues as written; N and C are the ends. Square brackets hold non-standard residues; d marks the D form. Peptide text beside a SMILES is read from it. * marks the point of attachment. Ileψ(thiazoline)Cys = CC[C@H](C)[C@H](N)C1=N[C@H](C(=O)*)CS1; d(aIle) = CC[C@H](C)[C@@H](N)C(=O)O; dOrn = NCCC[C@@H](N)C(=O)O

Experiments:
Assay in all cases: qHTS profiling for inhibitors of Plasmodium falciparum proliferation (AID 504749); note: nearly all actives have a fitted effect of over 60% in size
Details in all cases: P. falciparum in erythrocytes, SYBR Green DNA, 72 h; series mostly up to 12.8 µM
3D7 = tested on: 3D7
Method in brief: (§1)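 Parasite proliferation within erythrocytes, 72 h exposure. Endpoint: SYBR Green I fluorescence after overnight lysis at room temperature. Controls: 0.29 uM artemisinin, DMSO.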

ATS189 = tested on: ATS189
Method in brief: as §1

CP185 = tested on: CP185
Method in brief: as §1

CP191 = tested on: CP191
Method in brief: as §1

CP192 = tested on: CP192
Method in brief: as §1

CP194 = tested on: CP194
Method in brief: as §1

CP203 = tested on: CP203
Method in brief: as §1

CP211 = tested on: CP211
Method in brief: as §1

CP215 = tested on: CP215
Method in brief: as §1

CP247 = tested on: CP247
Method in brief: as §1

CP262 = tested on: CP262
Method in brief: as §1

CP269 = tested on: CP269
Method in brief: as §1

CP291 = tested on: CP291
Method in brief: as §1

CP305 = tested on: CP305
Method in brief: as §1

CP325 = tested on: CP325
Method in brief: as §1

DIV17 = tested on: DIV17
Method in brief: as §1

DIV30 = tested on: DIV30
Method in brief: as §1

PC15 = tested on: PC15
Method in brief: as §1

TAB113 = tested on: TAB113
Method in brief: as §1

TAB165 = tested on: TAB165
Method in brief: as §1

Measured: Potency
Potency is the fitted concentration of half-maximal effect.

NC[C@@H]1O[C@@H](O[C@H]2[C@H](O)[C@H](O[C@@H]3O[C@H](CO)[C@@H](O)[C@H](N)[C@@H]3O)[C@@H](N)C[C@H]2N)[C@H](N)C[C@@H]1O
inactive: all assays above

CCOC(=O)O[C@@H](C)OC(=O)[C@@H]1N2C(=O)[C@@H](NC(=O)[C@@H](N)c3ccccc3)[C@H]2SC1(C)C
not listed: CP192
inactive: all other assays above

Clc1ccc([C@H](Cn2ccnc2)OCc2c(Cl)cccc2Cl)c(Cl)c1
active: 3D7 2.51 µM | ATS189 3.98 µM | CP191 3.16 µM | CP203 6.42 µM | CP215 5.73 µM | CP247 3.16 µM | DIV17 4.05 µM | DIV30 7.21 µM | TAB113 3.98 µM | TAB165 0.355 µM

CO[C@]1(NC(=O)[C@H](C(=O)O)c2ccc(O)cc2)C(=O)N2C(C(=O)O)=C(CSc3nnnn3C)CO[C@H]21
inactive: all assays above

CCN(CCCCOC(=O)c1ccc(OC)c(OC)c1)[C@@H](C)Cc1ccc(OC)cc1
inactive: 3D7 | ATS189 | CP211 | CP215 | CP247 | CP291 | CP325 | DIV30 | PC15 | TAB113 | TAB165

CC(=O)OCC(=O)[C@@]1(O)CC[C@@H]2[C@H]3CCC4=CC(=O)C=C[C@]4(C)[C@]3(F)[C@@H](O)C[C@@]21C
inactive: all assays above

CC(C)(C)NC[C@H](O)COc1cccc2c1CCC(=O)N2
inactive: all assays above

CC[C@H](C)[C@H](N)C1=N[C@H](C(=O)N[C@@H](CC(C)C)C(=O)N[C@@H](CCC(=O)O)C(=O)N[C@@H](C(=O)N[C@H]2CCCCNC(=O)[C@@H](CC(N)=O)NC(=O)[C@@H](CC(=O)O)NC(=O)[C@@H](Cc3cnc[nH]3)NC(=O)[C@@H](Cc3ccccc3)NC(=O)[C@@H]([C@@H](C)CC)NC(=O)[C@@H](CCCN)NC2=O)[C@@H](C)CC)CS1 ({Ileψ(thiazoline)Cys}-LE[d(aIle)]K[dOrn][d(aIle)][dF][dH][dD][dN]; lactam 4-C)
inactive: all assays above

C[C@@H]1C[C@H]2[C@@H]3C[C@H](F)C4=CC(=O)C=C[C@@]4(C)[C@]3(F)[C@H](O)C[C@]2(C)[C@@]1(O)C(=O)CO
inactive: all assays above

CCc1c(C)[nH]c2c1C(=O)[C@H](CN1CCOCC1)CC2
not listed: CP203
inactive: all other assays above

O=C(O)COCCN1CCN([C@@H](c2ccccc2)c2ccc(Cl)cc2)CC1
not listed: CP191 | DIV17
inactive: all other assays above

Cc1cccc(CN2CCN([C@@H](c3ccccc3)c3ccc(Cl)cc3)CC2)c1
inactive: CP194 | CP203 | CP211 | CP215 | CP262 | CP269 | CP291 | CP305 | CP325

C[C@@H](CNC1CCCCC1)OC(=O)c1ccccc1
active: ATS189 3.16 µM | DIV17 4.55 µM
inactive: CP185 | CP192 | CP211 | CP262
